In PubChem BioAssay (NCATS):
“And” between values parts separate entries of the source, which are not always exact repeats. Equal entries are not always repeated. Results filed as inconclusive are left out. The source made the active and inactive calls. The call rests on the fitted dose curve; in most records, active means well fitted curve in the direction sought with a large enough effect; inconclusive means small, poorly fitted or top-dose-only effect, or another doubt; inactive means no such curve, though single readings can be large; an effect the other way counts as inactive or inconclusive.

Legend:
[1] = test system: MCC-13; experiment: qHTS assay to identify novel small-molecules to repurpose for Merkel cell carcinoma treatment (AID 1296009); conditions: MCC and control cell lines, CellTiter-Glo viability, 72 h; series mostly up to 46 µM; further: nearly all actives have a fitted effect of over 60% in size; further: potency means the concentration at half of the fitted maximal effect
Method in brief: (§1)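 Cells were treated for 72 hr at 37 degree celsius with compounds in 8- or 11-point dose response. Viability was read by CellTiter-Glo luminescence, normalized to no-cell (cytotoxicity) and DMSO controls.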

[2] = test system: MCC-26; experiment: as above; conditions: MCC and control cell lines, CellTiter-Glo viability, 72 h; series mostly up to 46 µM
Method in brief: as §1

[3] = test system: MKL-1; experiment: as above; conditions: MCC and control cell lines, CellTiter-Glo viability, 72 h; series mostly up to 46 µM
Method in brief: as §1

[4] = test system: MKL-2; experiment: as above; conditions: MCC and control cell lines, CellTiter-Glo viability, 72 h; series mostly up to 46 µM
Method in brief: as §1

[5] = test system: NIH3T3; experiment: as above; conditions: MCC and control cell lines, CellTiter-Glo viability, 72 h; at 44.8 µM (top of the series) unless noted
Method in brief: as §1

[6] = test system: UISO; experiment: as above; conditions: MCC and control cell lines, CellTiter-Glo viability, 72 h; series mostly up to 46 µM
Method in brief: as §1

[7] = test system: WaGa; experiment: as above; conditions: MCC and control cell lines, CellTiter-Glo viability, 72 h; series mostly up to 46 µM
Method in brief: as §1

[8] = test system: C33A; experiment: Primary qHTS to identify gynecologic anti-cancer compounds using libraries of approved drugs and bioactive compounds (AID 1345084); conditions: Gynecologic cancer cell panel viability, ATPlite luminescence, 48 h; series mostly up to 57.5 µM; further: nearly all actives have a fitted effect of over 55% in size
Method in brief: (§2)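 Cell viability after 48 h drug treatment, ATPlite luminescence readout; five doses.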

[9] = test system: CAOV3; experiment: as above; conditions: Gynecologic cancer cell panel viability, ATPlite luminescence, 48 h; series mostly up to 57.5 µM
Method in brief: as §2

[10] = test system: CASKI; experiment: as above; conditions: Gynecologic cancer cell panel viability, ATPlite luminescence, 48 h; series mostly up to 57.5 µM
Method in brief: as §2

[11] = test system: Es-2; experiment: as above; conditions: Gynecologic cancer cell panel viability, ATPlite luminescence, 48 h; series mostly up to 57.5 µM
Method in brief: as §2

[12] = test system: HeLa; experiment: as above; conditions: Gynecologic cancer cell panel viability, ATPlite luminescence, 48 h; series mostly up to 57.5 µM
Method in brief: as §2

[13] = test system: Hek293T; experiment: as above; conditions: Gynecologic cancer cell panel viability, ATPlite luminescence, 48 h, control line for the selectivity index; series mostly up to 57.5 µM
Method in brief: as §2

[14] = test system: JEG-3; experiment: as above; conditions: Gynecologic cancer cell panel viability, ATPlite luminescence, 48 h; series mostly up to 57.5 µM
Method in brief: as §2

[15] = test system: OV90; experiment: as above; conditions: Gynecologic cancer cell panel viability, ATPlite luminescence, 48 h; series mostly up to 57.5 µM
Method in brief: as §2

[16] = test system: PA-1; experiment: as above; conditions: Gynecologic cancer cell panel viability, ATPlite luminescence, 48 h; series mostly up to 57.5 µM
Method in brief: as §2

[17] = test system: SKOV3; experiment: as above; conditions: Gynecologic cancer cell panel viability, ATPlite luminescence, 48 h; series mostly up to 57.5 µM
Method in brief: as §2

[18] = test system: Tov-21-G; experiment: as above; conditions: Gynecologic cancer cell panel viability, ATPlite luminescence, 48 h; series mostly up to 57.5 µM
Method in brief: as §2

[19] = test system: Tov112D; experiment: as above; conditions: Gynecologic cancer cell panel viability, ATPlite luminescence, 48 h; series mostly up to 57.5 µM
Method in brief: as §2

[20] = Drug repurposing screens with cells derived from glioblastoma tumor samples (AID 1345199); conditions: GBM patient neurospheres viability, ATP luminescence, 48 h; further: nearly all actives have a fitted effect of over 40% in size; further: potency means the concentration at half of the fitted maximal effect
Method in brief: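 Four patient lines of CD133+ GBM neurospheres were screened at several concentrations; hits were retested in those lines plus three slower-growing GBM lines, using 48-hour treatment and ATP-based viability.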

[21] = at 45.9 µM (top of the series), tumour line B
[22] = at 45.9 µM (top of the series), tumour line D
[23] = at 46.1 µM (top of the series), tumour line C
On the % scale 0 is the no-effect control and ±100 the full control effect.

NC(=O)CC[C@@H]1NC(=O)[C@H](Cc2ccccc2)NC(=O)[C@H](Cc2ccc(O)cc2)NC(=O)CCSSC[C@@H](C(=O)N2CCC[C@H]2C(=O)N[C@@H](CCCN=C(N)N)C(=O)NCC(N)=O)NC(=O)[C@H](CC(N)=O)NC1=O
inactive: Potency [1] | Potency [2] | Potency [3] | Potency [4] | outcome [5] | Potency [6] | Potency [7] | Potency [8] | Potency [9] | Potency [10] | Potency [11] | Potency [12] | Potency [13] | Potency [14] | Potency [15] | Potency [16] | Potency [17] | Potency [18] | Potency [19] | activity, negative = cell killing [20, 21] -2.8% and 1.21% | activity, negative = cell killing [20, 22] -7.07% and -4.13% | activity, negative = cell killing ([20]; at 46 µM (top of the series), tumour line A) -24.9% and -29% | activity, negative = cell killing [20, 23] -17.6% and 1.07%

CC(=O)CC(c1ccc([N+](=O)[O-])cc1)c1c(O)c2ccccc2oc1=O (stereo unspecified)
inactive: Potency [1] | Potency [2] | Potency [3] | Potency [4] | Potency [6] | Potency [7] | Potency [8] | Potency [9] | Potency [10] | Potency [11] | Potency [12] | Potency [13] | Potency [14] | Potency [15] | Potency [16] | Potency [17] | Potency [18] | Potency [19] | activity, negative = cell killing ([20]; at 20 µM (top of the series), tumour line C) 0.914% | activity, negative = cell killing ([20]; at 21.2 µM (top of the series), tumour line B) -11% | activity, negative = cell killing ([20]; at 21.2 µM (top of the series), tumour line D) -16.8%

C[C@@H]1C[C@H]2[C@@H]3CCC4=CC(=O)C=C[C@]4(C)[C@@]3(F)[C@@H](O)C[C@]2(C)[C@H]1C(=O)CO
inactive: Potency [1] | Potency [2] | Potency [3] | Potency [4] | Potency [6] | Potency [7] | Potency [8] | Potency [9] | Potency [10] | Potency [11] | Potency [12] | Potency [13] | Potency [14] | Potency [15] | Potency [16] | Potency [17] | Potency [18] | Potency [19] | activity, negative = cell killing [20, 21] -17.3% | activity, negative = cell killing [20, 22] -7.25% | activity, negative = cell killing [20, 23] 1.19%

CCCCCCc1ccc(O)cc1O
inactive: Potency [1] | Potency [2] | Potency [3] | Potency [4] | Potency [6] | Potency [7] | Potency [8] | Potency [9] | Potency [10] | Potency [11] | Potency [12] | Potency [13] | Potency [14] | Potency [15] | Potency [16] | Potency [17] | Potency [18] | Potency [19] | activity, negative = cell killing [20, 21] -28.1% | activity, negative = cell killing [20, 23] -19.2%
active: Potency ([20]; tumour line A) 10 µM

NC(=O)C(=O)N/N=C/c1ccc([N+](=O)[O-])o1
inactive: Potency [1] | Potency [2] | Potency [8] | Potency [9] | Potency [10] | Potency [11] | Potency [12] | Potency [13] | Potency [14] | Potency [15] | Potency [16] | Potency [17] | Potency [18] | Potency [19] | activity, negative = cell killing [20, 23] 10.3%
active: Potency [3] 26.6 µM | Potency [4] 7.5 µM | Potency [6] 29.9 µM | Potency [7] 15 µM | Potency ([20]; tumour line A) 35.5 µM
